Assay outcomes (PubChem)
Compounds with a hit are over-represented: about 3.3% of the library has one in this group of screens.
RE007 growth inh = less growth of the S. pombe RE007 Vpr strain; S. pombe RE007 Vpr strain, BacTiter-Glo ATP luminescence, 24 h; Potency, µM (top dose mostly 92.2 µM), without a hit: at the highest dose activity change, negative = less growth, actives largely listed as inhibitors; 360,000 tested, 0.21% active; AID 651644; active = well fitted falling curve with a large enough effect; inconclusive = small, poorly fitted or top-dose-only effect; inactive = no such curve, though single readings can be large or run the other way; also: nearly all actives have a fitted effect of over 50% in size
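Fission yeast strain RE007, carrying one chromosomally integrated HIV-1 vpr copy, was seeded at OD 0.01 in PMG+AL medium with 23 nL pinned compound. After 24 h at 30 °C and 99% humidity, viability was read by BacTiter-Glo luminescence.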
Tb PYK inh = T. brucei pyruvate kinase inhibition. Q57TT1. TbPYK enzyme, Kinase-Glo Plus ATP luminescence, 45 min. Potency, µM (top dose mostly 76.8 µM), without a hit: top-dose activity, negative = inhibition, usual class: inhibitors. 410,000 tested, 0.12% active; also: nearly all actives have a fitted effect of over 50% in size
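Glycolytic pyruvate kinase of T. brucei was incubated with substrate, test compound and 130 uM ADP for 45 minutes at room temperature. Luminescent Kinase-Glo Plus signal was measured after 10 minutes.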
LmPK inh = blocks Leishmania mexicana pyruvate kinase activity; Q27686; purified LmPK, Kinase-Glo ATP luminescence, 1 h; Potency, µM (titrated, usually from 57.5 µM), for inactives: top-dose activity change, negative = inhibition, actives largely listed as inhibitors; 290,000 tested, 0.37% active; AID 1721
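Pyruvate kinase activity monitored as ATP production (luciferase luminescence). Conditions: 0.1 nM enzyme, 0.5 mM PEP, 0.1 mM ADP, 1 h, RT; normalized against uninhibited and no-enzyme wells.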
Giardia FBPA inh = blocks Giardia fructose-bisphosphate aldolase activity; A8B2U2; purified Giardia FBPA; Potency, µM (top dose mostly 59.6 µM), for inactives: at the highest dose activity, negative = inhibition, hits mostly inhibitors; 290,000 tested, 0.71% active; AID 2451; also: nearly all actives have a fitted effect of over 55% in size
Target sequence (A8B2U2 whole entry, looked up): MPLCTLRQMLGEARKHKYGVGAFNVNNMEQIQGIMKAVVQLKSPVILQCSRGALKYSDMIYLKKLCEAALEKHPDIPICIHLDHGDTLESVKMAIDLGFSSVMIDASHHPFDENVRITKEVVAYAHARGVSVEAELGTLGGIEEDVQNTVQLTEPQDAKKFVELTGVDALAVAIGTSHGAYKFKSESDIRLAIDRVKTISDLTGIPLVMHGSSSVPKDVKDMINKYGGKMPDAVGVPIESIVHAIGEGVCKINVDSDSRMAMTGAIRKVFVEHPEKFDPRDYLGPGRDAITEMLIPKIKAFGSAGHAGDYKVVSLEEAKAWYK
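Giardia FBPA (40 nM reagent) was preincubated 10 min at RT with compound (up to 57.5 uM final), then substrate plus GAPDH/TPI/NAD/arsenate coupling system with diaphorase/resazurin was added; resorufin fluorescence (525/598 nm) was read after 20 min.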
Sm TGR inh = inhibitors of Schistosoma mansoni thioredoxin glutathione reductase | Q962Y6 | purified TGR, DTNB reduction, TNB absorbance 405 nm | Potency, µM (series often up to 114 µM), inactives show at the highest dose activity change, negative = inhibition, hits mostly inhibitors | 360,000 tested, 3% active; also: nearly all actives have a fitted effect of over 60% in size
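First, TGR (20 nM dispensed) and NADPH were mixed with compound. Second, a 15 min room-temperature incubation followed. Third, further NADPH and then DTNB were added to start the reaction. Finally, TNB absorbance was monitored kinetically.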
* hit, by the source's call; ? = inconclusive; · = no result shown. Unless noted, calls follow the shape of the dose curve; as a rule, active = well fitted curve in the direction sought with a large enough effect; inconclusive = small, poorly fitted or top-dose-only effect, or another doubt; inactive = no such curve, though single readings can be large; an effect the other way counts as inactive or inconclusive. % is scaled to controls: 0 for no effect and ±100 for the full control effect; potency is read from the fitted curve at half-maximal effect.

SMILES	RE007 growth inh	Tb PYK inh	LmPK inh	Giardia FBPA inh	Sm TGR inh
CC1(c2ccccc2)NC(=O)N(CC(=O)Nc2cc(C(F)(F)F)ccc2N2CCCCC2)C1=O (stereo unspecified)	-2.9%	0.2%	·	·	·
O=C1CN(C(=O)CNCc2cccc(Cl)c2)c2ccccc2N1	-15.5%	3.9%	-13.2%	?	44.7µM*
Cc1ccc(-c2nc(CS(=O)CC(=O)N3CCN(c4ccc(F)cc4)CC3)c(C)o2)cc1 (stereo unspecified)	1.7%	-0.7%	-1.1%	·	-32.3%
CC(Cc1ccccn1)NC(=O)CCc1nnc(C2CCCCC2)o1 (stereo unspecified)	-8.1%	1.6%	-0.2%	0.8%	-2.4%
CC(=O)N1CCN(c2ccc(NC(=O)c3cccc(F)c3)cc2)CC1	9.0%	-0.8%	·	·	·
CCOC(=O)/C=C/C(=O)OCC(=O)Nc1ccc([N+](=O)[O-])cc1	-29.8%	-8.3%	1.8%	0.1%	3.98µM*
Cc1ccc(-c2ccc(C(=O)Nc3ccccc3)o2)c2ccccc12	3.2%	1.1%	0.5%	?	35.5µM*
c1ccc(-c2ccncc2)cc1	-5.2%	4.5%	·	·	·
CCOC(=O)/C=C/C(=O)Nc1cccc([N+](=O)[O-])c1	8.91µM*	?	-4.3%	-5.7%	0.708µM*
O=C1c2cccnc2C(Nc2ccccc2)N1Cc1ccco1 (stereo unspecified)	-8.8%	-11.6%	-7.7%	0.0%	25.1µM*
Cc1ccnc(NCc2cccc3ccccc23)c1	-6.3%	-2.2%	-1.5%	?	-23.4%
CC(C)OC(=O)CSc1nnc(Cc2ccccc2)n1Cc1ccco1	5.1%	-20.2%	0.1%	-3.2%	22.4µM*
O=C(NC1c2ccccc2Oc2ccccc21)c1ccc([N+](=O)[O-])cc1	-10.4%	0.9%	·	·	·
CCOC(=O)c1c(NC(=S)NC)sc2c1CC(C)(C)SC2	0.3%	?	-9.0%	1.2%	10µM*
CN1C(=O)C(c2cn(C)c3ccccc23)(c2cn(C)c3ccccc23)c2cc(F)ccc21	0.0%	·	·	·	·
COc1cccc(CN(C(=O)/C=C/c2ccco2)C2CCS(=O)(=O)C2)c1 (stereo unspecified)	3.9%	-11.3%	-1.6%	9.7%	7.94µM*
CC(C)N1CCN(Cc2ccc(OC3CCCC3)cc2)CC1CCO (stereo unspecified)	-6.4%	2.3%	-6.2%	-8.7%	-26.7%
O=C(CN(Cc1ccco1)Cc1cccs1)N1CCN(S(=O)(=O)c2cccc(F)c2)CC1	-12.3%	4.7%	·	·	39.8µM*
Cc1ccc(CN(C(=O)COc2ccccc2Cl)c2ccccn2)o1	·	-22.2%	·	·	39.8µM*
O=C(Nc1nc2ccccc2[nH]1)c1cc(F)cc(F)c1	6.2%	0.0%	-3.8%	9.7%	5.8%
COc1ccc(CNC(=O)Oc2ccccc2)cc1Cl	9.5%	7.2%	7.2%	4.4%	-15.8%
CCOC(=O)c1ccc(NC(=S)NCc2ccco2)cc1	0.0%	4.4%	4.9%	-4.9%	11.2µM*
O=C(CCN1CCCC1Cc1ccccc1)c1ccc2c(c1)OCCO2 (stereo unspecified)	25.1µM*	-6.4%	5.5%	-5.0%	0.316µM*
CN(Cc1cccnc1)C(=O)CCCc1c[nH]c2ccccc12	-5.7%	0.0%	-5.0%	0.6%	31.6µM*
Cc1ccc(-c2nn(-c3ccccc3)cc2C2SCC(=O)N2Cc2ccccc2)o1 (stereo unspecified)	1.7%	-20.3%	-3.3%	-10.5%	11.2µM*
SMILES	RE007 growth inh	Tb PYK inh	LmPK inh	Giardia FBPA inh	Sm TGR inh
O=C(NCc1ccc2c(c1)OCO2)c1nc(S(=O)(=O)Cc2ccccc2)ncc1Cl	1.0%	5.3%	-2.5%	·	3.16µM*
Cc1ccc2cc(CN(CC3CCCO3)S(=O)(=O)c3ccc4c(c3)OCCO4)c(=O)[nH]c2c1C (stereo unspecified)	-3.7%	-7.4%	·	·	·
Cc1ccccc1NC(=O)NCC1CCN(c2ccc(S(=O)(=O)N3CCOCC3)cc2)CC1	-10.7%	5.4%	-5.4%	-2.3%	-1.7%
CCCCn1c(O)c(C(CC)=NCCN2CCCCC2)c(=O)[nH]c1=O	?	-4.0%	4.5%	-13.4%	10µM*
CCOc1ccc(NC(=O)COC(=O)C2CC2C)cc1 (stereo unspecified)	-13.3%	-2.4%	·	·	·
Clc1nssc1=Nc1ccc(Br)cc1	?	?	1.9%	?	-18.1%
O=C1NC(=O)C(=Cc2ccccc2Oc2ccc(F)cc2)C(=O)N1	0.9%	-36.0%	3.5%	-19.4%	70.8µM*
CCCNc1c(NS(=O)(=O)c2ccc(C)c(C)c2)c(=O)oc2ccccc12	12.1%	5.2%	-3.4%	·	-0.9%
CCOc1ccc(Nc2nc(N)nc(CN3CCN(c4ccccc4F)CC3)n2)cc1	4.7%	0.4%	3.0%	-0.5%	-2.5%
Cc1ccc2[nH]c3c(=O)n(CC(=O)N(C)c4cc(Cl)ccc4C)ncc3c2c1	·	-7.6%	·	·	-6.2%
CCN(CC)c1ccc(S(=O)(=O)N2CCOCC2)cc1NC(=O)CNCc1ccccc1	1.0%	-4.5%	-2.1%	?	1.1%
O=C(c1ccccc1Cl)N(Cc1ccco1)Cc1ccco1	·	-1.2%	·	·	1.6%
N#CC1(c2ccccc2)CCC(=NNS(=O)(=O)c2ccccc2)CC1 (stereo unspecified)	19.0%	-2.1%	·	·	39.8µM*
Cc1ccc(CNC(=O)[C@H](Cc2ccccc2)NC(=O)c2ccco2)cc1	-8.7%	-4.8%	·	·	-4.0%
Cc1ccc(C)c(C(=O)c2c(N)c(-c3nc(-c4ccc5c(c4)OCO5)cs3)c3ccccn23)c1	·	2.1%	·	·	1.9%
O=C(CN1C(=O)COc2ccccc21)NCCC1=CCCCC1	-2.2%	9.3%	2.3%	0.4%	-4.3%
O=C(COc1ccccc1)NC1C(=O)N2C(C(=O)O)=C(Cl)CSC12 (stereo unspecified)	3.8%	-10.9%	15.0%	?	?
C=CCn1c(O)c(/C=C2/C=c3ccccc3=N2)c(=O)[nH]c1=S	11.4%	-14.1%	11.0%	-17.0%	?
c1ccc(COc2ccc(-c3cc4nc(NCc5ccc6c(c5)OCO6)ccn4n3)cc2)cc1	-3.8%	2.2%	·	·	·
Cc1ccc(S(=O)(=O)NNC(=S)NC(=O)c2ccc([N+](=O)[O-])cc2)cc1	26.7%	-1.2%	-0.1%	?	7.94µM*
Cn1cnc([N+](=O)[O-])c1Oc1ccccc1	3.8%	12.8%	-3.0%	3.6%	35.5µM*
Nc1ccc(C(=O)O)c(O)c1 (tested in a mixture with another compound)	·	·	·	-14.8%	·
COc1cnc(-c2ccccn2)[nH]c1=O	3.2%	-1.4%	-12.3%	3.54µM*	2.6%
